Compound activity from PubChem.
ALR H2O2 inh: inhibitors of human sulfhydryl oxidase ALR. AID 485317. inhibition, % (test concentration not listed). purified ALR, DTT oxidation, H2O2 HRP-luminol luminescence. 3.8% of 290,000 active;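 active = mean replicate inhibition above about 79%, with every replicate also reaching it, limit read from the data; inconclusive = only one of the two criteria met; inactive = mean below limit and not every replicate reaching it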
M18AAP inhibitor: blocks P. falciparum M18 aspartyl aminopeptidase. 1.2% of 290,000 active. inhibition, % at 7.35 µM. AID 1822. recombinant PfM18AAP, H-Glu-NHMec fluorogenic cleavage;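 active = inhibition above the campaign mean inhibition over all tested compounds plus 3 SD, cut at about 28% in these data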;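 also: 0% = plate median of test compound wells and 100% = 2 mM ZnCl2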
PolyA inh: blocks polyadenylation in yeast reporter cells; 0.02% of 300,000 active; S. cerevisiae SKY197-pL101 polyadenylation reporter, beta-gal luminescence; efflux-impaired pdr1/pdr3 knockout yeast; score 100 = 6 SD above DMSO; AID 1875; activity score, % at 12 µM;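 active = lowest replicate activity score at least 50, where 100 means six control SD above control mean; inconclusive = lowest score under 50 but half or more replicates reach 50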;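 also: yeast exposed to compound for 9 h at 30 °C; higher score means more reporter readthrough which indicates perturbed polyadenylation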
CaV13 ICDI inh: Primary screen for inhibitors of IQ motif and Ca2+-dependent inactivation inhibitor domain binding in CACNA1D, Förster resonance energy transfer in living cells, …; HEK cells, CFP/YFP FRET ICDI-IQ, plate reader, 10 min; percent FRET-ratio fall versus neutral wells; 0.098% of 340,000 active; inhibition, % at 12.3 µM; AID 743397;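 active = mean replicate inhibition of at least 30% and at least 1% of replicates passing that level; inconclusive = only one of the two criteria is met; inactive = neither criterion is met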;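 also: 0% = median of the neutral control wells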
IDE cell activ: IDE (human) activation, cell-based; P14735; HEK cells, FAbeta-B cleavage, fluorescence polarization; 0% vehicle, 100% cell-free pure enzyme wells; activation, % at 5.96 µM; 0.073% of 340,000 active; AID 493087;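 active = activation above the mean of all tested compounds plus 3 SD, set per screening campaign, cut at about 17% in these data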
Target sequence (P14735 whole entry, looked up): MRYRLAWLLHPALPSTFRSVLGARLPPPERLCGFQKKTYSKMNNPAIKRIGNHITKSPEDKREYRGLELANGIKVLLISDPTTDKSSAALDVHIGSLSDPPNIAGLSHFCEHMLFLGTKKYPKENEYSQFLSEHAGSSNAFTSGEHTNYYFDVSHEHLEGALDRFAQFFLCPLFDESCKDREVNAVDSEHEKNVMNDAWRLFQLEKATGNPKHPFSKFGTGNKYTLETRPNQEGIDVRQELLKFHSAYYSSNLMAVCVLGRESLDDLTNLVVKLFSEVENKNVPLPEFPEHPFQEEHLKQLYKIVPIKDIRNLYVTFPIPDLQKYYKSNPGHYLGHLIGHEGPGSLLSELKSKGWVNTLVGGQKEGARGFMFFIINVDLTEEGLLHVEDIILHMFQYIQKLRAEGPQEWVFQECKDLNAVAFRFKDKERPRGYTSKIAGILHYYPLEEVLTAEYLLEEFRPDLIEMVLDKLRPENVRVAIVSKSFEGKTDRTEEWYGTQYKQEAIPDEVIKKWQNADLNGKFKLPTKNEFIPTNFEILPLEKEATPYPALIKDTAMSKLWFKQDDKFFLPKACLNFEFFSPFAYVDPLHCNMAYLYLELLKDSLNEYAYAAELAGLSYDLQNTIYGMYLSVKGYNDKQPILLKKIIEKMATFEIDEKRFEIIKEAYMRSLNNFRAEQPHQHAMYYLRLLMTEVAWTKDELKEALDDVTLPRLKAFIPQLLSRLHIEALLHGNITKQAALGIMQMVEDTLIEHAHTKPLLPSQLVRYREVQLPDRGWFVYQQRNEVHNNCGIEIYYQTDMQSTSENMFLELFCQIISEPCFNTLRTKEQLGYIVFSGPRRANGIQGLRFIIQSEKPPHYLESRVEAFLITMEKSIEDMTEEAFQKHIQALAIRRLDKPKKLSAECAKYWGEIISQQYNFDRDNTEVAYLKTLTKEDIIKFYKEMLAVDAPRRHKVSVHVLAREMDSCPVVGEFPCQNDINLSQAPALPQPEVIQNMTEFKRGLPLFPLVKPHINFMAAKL
IDE cell inh: inhibitors of human insulin-degrading enzyme in cells; P14735; HEK cells, FAbetaB cleavage, fluorescence polarization; inhibition, % at 5.59 µM; 0.41% of 320,000 active;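 active = percent inhibition above the average of all tested compounds plus 3 SD, set per screening campaign, cut at about 16% in these data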;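 also: IDE supplied by intact live HEK cells; FP after avidin binding of uncleaved biotin substrate so inhibition keeps polarization high; 0% = DMSO wells and 100% = 60 µM reference IDE inhibitor Ii1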
* = called active by the depositor. Rows were chosen to be rich in hits. Some 4.1% of all compounds tested hit in one or more screens of this group.

`Cc1ccc(NC(=O)CSc2nc(NS(=O)(=O)c3ccc(C)cc3)cc(=O)[nH]2)cc1` gave ALR H2O2 inh 98.5*, M18AAP inhibitor 9.5, PolyA inh -13.8, CaV13 ICDI inh -5.8, IDE cell activ 7.8 and IDE cell inh -0.1.
For CCCN1C(=O)c2cc(C(=O)Nc3ccc(OC)cc3OC)ccc2C1Nc1ccc(OC)cc1OC (stereo not drawn) the results were ALR H2O2 inh 8.7, M18AAP inhibitor 2.3, PolyA inh 9.5, CaV13 ICDI inh -3.7, IDE cell activ 0.9 and IDE cell inh 2.0.
Screening Fc1ccc(-n2c(-c3ccc4c(c3)OCO4)n[nH]c2=S)cc1Cl returned ALR H2O2 inh 96.4*, M18AAP inhibitor 22.1, PolyA inh -10.7, CaV13 ICDI inh -4.1, IDE cell activ -11.6 and IDE cell inh -0.1.
Screening CN(CCc1ccccc1)C(c1cc2ccccc2o1)c1nnnn1C(C)(C)C (stereo not drawn) returned CaV13 ICDI inh -5.4.
`COc1ccc2nc(C)cc(Sc3nc4ccccc4s3)c2c1` gave ALR H2O2 inh 99.0*, M18AAP inhibitor 0.6, PolyA inh -0.3, CaV13 ICDI inh -3.2, IDE cell activ 6.2 and IDE cell inh 6.3.
COc1ccccc1S(=O)(=O)Cc1ccc(C(=O)NCC(OC)OC)o1 was read as ALR H2O2 inh -10.7, M18AAP inhibitor -2.6, PolyA inh 5.5, CaV13 ICDI inh -4.0, IDE cell activ -3.1 and IDE cell inh -5.6.
For COc1ccc(Nc2ccccc2NC(=O)c2ccccc2Br)cc1 the results were ALR H2O2 inh 82.3*, M18AAP inhibitor 15.6, PolyA inh -8.0, CaV13 ICDI inh -4.8, IDE cell activ 1.9 and IDE cell inh 7.1.
Screening Cc1oc(-c2cccc(Cl)c2)nc1CS(=O)(=O)CC(=O)NCCN1CCOCC1 returned ALR H2O2 inh 95.4*, M18AAP inhibitor -4.6, PolyA inh -12.2, CaV13 ICDI inh -6.2, IDE cell activ 1.1 and IDE cell inh 0.7.
Screening COc1ccc(NC2C=CS(=O)(=O)C2)c(OC)c1 (stereo not drawn) returned ALR H2O2 inh 84.9*, M18AAP inhibitor 6.5, PolyA inh 1.7, CaV13 ICDI inh -7.8, IDE cell activ 2.8 and IDE cell inh -7.5.
Screening NC(=O)C1=C[C@H](c2ccc3c(c2)OCO3)C[C@H](OCc2ccc(CO)cc2)O1 returned ALR H2O2 inh -48.0, M18AAP inhibitor 12.2, PolyA inh -0.3, CaV13 ICDI inh -11.4, IDE cell activ 5.7 and IDE cell inh -2.9.
Screening O=C1COc2ccccc2N1Cc1c(F)cccc1Cl returned ALR H2O2 inh -1.9, M18AAP inhibitor 3.3, PolyA inh -8.7, CaV13 ICDI inh -6.8, IDE cell activ 2.0 and IDE cell inh 0.3.
For CC(C#N)Sc1nnc(-c2ccccc2F)n1C1CC1 (stereo not drawn) the results were ALR H2O2 inh -8.9, M18AAP inhibitor 4.3, PolyA inh -2.9, CaV13 ICDI inh -3.8, IDE cell activ 3.3 and IDE cell inh -6.7.
Screening COc1cccc(/C=N/n2c(C3CCCCC3)n[nH]c2=S)c1O returned ALR H2O2 inh 91.9*, M18AAP inhibitor 15.8, PolyA inh -5.3 and IDE cell activ 0.0.
Screening Cc1nnc(SCC(=O)Nc2sc3c(c2C(N)=O)CCCC3)[nH]c1=O returned ALR H2O2 inh -3.4, M18AAP inhibitor 29.4*, PolyA inh -8.2, CaV13 ICDI inh -8.8, IDE cell activ 4.2 and IDE cell inh -0.7.
`CCc1cccc(NC(=O)[C@@H]2CCCN2C2=NS(=O)(=O)c3ccccc32)c1` gave ALR H2O2 inh -2.0, CaV13 ICDI inh -2.2, IDE cell activ 0.9 and IDE cell inh 1.2.
Screening C/C(=N\Nc1ccccc1)c1cc2ccccc2oc1=O returned ALR H2O2 inh 92.6*, M18AAP inhibitor 3.1, PolyA inh 11.2, CaV13 ICDI inh -4.5, IDE cell activ 5.1 and IDE cell inh 4.4.
Cc1ccc(C(=O)c2c(NC(=O)c3cccnc3)sc3c2CCCC3)cc1 was read as ALR H2O2 inh 94.6*, M18AAP inhibitor 0.5, PolyA inh 3.9, CaV13 ICDI inh -3.6, IDE cell activ 2.3 and IDE cell inh 0.5.
Screening COC(=O)C1C(O)=C(C=Nc2ccccc2)C(=O)CC1(C)C (stereo not drawn) returned ALR H2O2 inh 100.4*, M18AAP inhibitor 5.3, PolyA inh -11.2, CaV13 ICDI inh -4.5, IDE cell activ 0.5 and IDE cell inh 2.0.
Screening COc1ccc(NC(=O)COC(=O)CC2CCCC2)cc1 returned ALR H2O2 inh -5.4, CaV13 ICDI inh -5.5, IDE cell activ 4.2 and IDE cell inh 0.6.
Screening Cc1onc(-c2ccccc2)c1C(=O)NC(=S)NNC(=O)c1ccccc1O returned ALR H2O2 inh 30.3, M18AAP inhibitor 9.5, PolyA inh 17.5, CaV13 ICDI inh -4.2, IDE cell activ 4.1 and IDE cell inh -7.8.
`COC(=O)Cn1nnnc1-c1nc2cc(C)c(C)cc2[nH]c1=O` gave CaV13 ICDI inh -7.5.
For Nc1ccccc1Nc1nc2ccccc2[nH]1 the results were ALR H2O2 inh 99.2*, M18AAP inhibitor 18.1, PolyA inh -13.8, CaV13 ICDI inh -0.4, IDE cell activ -0.9 and IDE cell inh -1.1.
Screening COc1cc(/C=C2/C(=O)N(c3cccc(Br)c3)N=C2C)cc(OC)c1O returned ALR H2O2 inh 92.1*, M18AAP inhibitor 19.8, PolyA inh 4.4, CaV13 ICDI inh -4.9, IDE cell activ -31.0 and IDE cell inh 0.9.
`O=C(NCc1ccc(C(=O)O)cc1)OCc1ccccc1` gave ALR H2O2 inh -3.3, M18AAP inhibitor -4.8, PolyA inh 18.6, CaV13 ICDI inh -4.3, IDE cell activ 2.7 and IDE cell inh 1.9.
C=CCn1c(SCC(=O)N2CCOCC2)nc2ccccc2c1=O was read as ALR H2O2 inh 0.3, M18AAP inhibitor 4.6, PolyA inh -5.6, CaV13 ICDI inh -12.9, IDE cell activ -6.6 and IDE cell inh -0.4.
For COc1ccc(NS(=O)(=O)c2cccc(NC(=O)CCS(=O)(=O)c3ccccc3)c2)cc1 the results were ALR H2O2 inh 0.1, M18AAP inhibitor 1.1, PolyA inh 17.7, CaV13 ICDI inh -2.3, IDE cell activ -1.4 and IDE cell inh 3.2.
For COc1ccccc1Nc1c2c(nc3ccc(N)cc13)CCCC2 the results were ALR H2O2 inh 99.1*, M18AAP inhibitor -4.3, PolyA inh 10.7, CaV13 ICDI inh -5.9, IDE cell activ 1.0 and IDE cell inh 2.4.
`O=C1NC(=O)/C(=C\c2ccc(Sc3ccc(Cl)cc3)o2)N1` gave ALR H2O2 inh 90.4*, M18AAP inhibitor -6.4, PolyA inh 22.2, IDE cell activ 3.7 and IDE cell inh 6.5.
Cc1ccc(-c2nc(Nc3cccc(C)c3)sc2CC(=O)O)cc1 was read as ALR H2O2 inh 98.4*, M18AAP inhibitor 13.7, PolyA inh -12.0, CaV13 ICDI inh -6.3, IDE cell activ 2.4 and IDE cell inh 3.9.
`Cc1ccc(Nc2c(-c3ccccc3)nc3cnccn23)cc1` gave ALR H2O2 inh 98.3*, M18AAP inhibitor 7.9, PolyA inh -11.6, CaV13 ICDI inh -14.9, IDE cell activ 6.5 and IDE cell inh -1.3.
O=C1OC(Sc2ccccc2)(c2ccccc2)c2ccccc21 (stereo not drawn) was read as CaV13 ICDI inh -5.3 and IDE cell activ -3.7.
